FMDV inh: blocks foot and mouth disease virus | 1.2% of 410,000 active | FMDV antiviral cell-based qHTS | Potency, µM (top dose mostly 57.9 µM), actives largely listed as inhibitors; calls by dose curve; tested in HEK293T cells; further: read-out not given here; nearly all actives have a fitted effect of over 45% in size
Marburg entry inh: inhibitors of Marburg virus binding or cell entry | Potency, µM (doses to about 37.8 µM), hits mostly inhibitors | Marburg virus pseudotyped entry inhibition, cell reporter | 1.8% of 300,000 active | AID 540276; calls by dose curve; tested in HEK293 cells
Vaccinia Venus: inhibitors of vaccinia virus (Venus reporter). Vaccinia virus Venus reporter expression, fluorescence. Potency, µM (series often up to 36.5 µM), most hits filed as inhibitors. 0.46% of 330,000 active. AID 720580; calls by dose curve; tested in A549 cells; further: nearly all actives have a fitted effect of over 30% in size
LASV entry inh: blocks Lassa virus binding to or entry into cells; 1.2% of 300,000 active; Potency, µM (highest dose often 37.9 µM), actives largely listed as inhibitors; Lassa virus pseudotype entry inhibition, cell reporter; AID 540256; calls by dose curve; tested in HEK293 cells; further: nearly all actives have a fitted effect of over 50% in size
HCMV inh: blocks human cytomegalovirus replication; HFF cells, HCMV-luciferase reporter, 72 h; stronger effect = lower value; 4.5% of 410,000 active; activity change, negative = inhibition, % at 57.5 µM; AID 1259415; in the data active means activity change below about -60%; inconclusive means no clear call, values can overlap the other calls; inactive means above about -39%
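Cell-based, HFFs, 1000 cells/well, 16 h 37C; cpds in DMSO + HCMV-luc, MOI 1 PFU/cell; 72 h 37C; OneGlo luminescence after 5 min RT; norm. to buffer vs Salinomycin 10uM.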
Vaccinia mCherry: inhibitors of vaccinia virus infection (mCherry reporter signal); Vaccinia virus mCherry reporter infection, fluorescence; Potency, µM (series often up to 36.5 µM), usual class: inhibitors; 0.63% of 310,000 active; AID 720579; calls by dose curve; tested in A549 cells; further: nearly all actives have a fitted effect of over 35% in size
A number is an active result; i = inactive; ? = inconclusive; nt = not tested or not shown; [ ] = remark or other dose. A selection: hits, their analogues and other compounds. The true share with any hit is near 6.5%.

SMILES | FMDV inh | Marburg entry inh | Vaccinia Venus | LASV entry inh | HCMV inh | Vaccinia mCherry
C=C(C)C(=O)C=Cc1ccc(Br)cc1 | nt | i | nt | nt | nt | nt
O=C(/C=C/c1ccc(OCCCF)cc1)Nc1ccnc(-c2ccncc2)n1 | 22.4µM | ? | i | i | ? | i
CCOC(=O)C(C)N1C(=O)S/C(=C\c2ccc(-c3ccccc3C(=O)O)o2)C1=O (configuration not stated) | i | nt | nt | nt | i | nt
CCOC(=O)c1cc(NC(=O)c2cnccn2)cc(C(=O)OCC)c1 | i | ? | i | i | -93 | i
COCCNC(=O)C1CCCN(C(=O)c2cc(C)nn2C(C)(C)C)CC1 (configuration not stated) | i | nt | i | nt | -60 | i
Cc1ccc(S(=O)(=O)N2CCc3ccccc3CC2)cc1 | i | ? | i | ? | -78.0 | i
O=C(NCCCN1CCOCC1)c1ccc(-n2nc(C(F)(F)F)cc2-c2cccs2)cc1 | ? | ? | ? | i | -67 | ?
CCCCN(C)CCCNC(=O)Cn1ncc2c3ccccc3n(Cc3cc(C)ccc3C)c2c1=O | i | ? | i | ? | -99 | i
CCc1ccc(CNC(=O)CCSCc2ccccc2F)cc1 | i | nt | i | i | i | i
O=c1cc(-c2ccccc2)[nH]n1-c1ccc([N+](=O)[O-])cc1 | ? | i | nt | i | -95 | nt
CC(=O)Nc1ccc(S(=O)(=O)Nc2cccc(-c3ccc(N4CCCCCC4)nn3)c2)cc1 | i | nt | i | i | i | i
C=C1C(=O)O[C@H]2[C@H]1[C@H](OC(=O)/C(C)=C\C)C[C@]1(CO1)[C@@H]1[C@H](OC(C)=O)C=C(C)[C@]21O | i | ? | i | i | i | i
CN(CC(=O)Nc1cccc(F)c1)C(=O)Cn1c(=O)oc2ccccc21 | i | nt | nt | nt | i | nt
O=[N+]([O-])c1ccc(Sc2nccn2Cc2ccccc2)c([N+](=O)[O-])c1 | 28.2µM | ? | i | i | i | i
COc1ccc(CC(N)c2csc(Nc3nccc(C(F)(F)F)n3)n2)cc1 (configuration not stated) | i | nt | i | nt | i | i
COc1cc(OC)cc(-c2cc3nc(C)c(CCC(=O)NCc4ccccc4)c(C)n3n2)c1 | 5.62µM | 11.2µM | i | 8.91µM | -68.6 | ?
COC(=O)c1ccccc1NC(=S)N(Cc1ccc2c(c1)OCO2)Cc1cc2ccc(OC)cc2[nH]c1=O | i | ? | i | ? | -63 | i
COc1ccc2c(c1)c1c(c(=O)n(-c3ccc(OC)c(OC)c3)c(=O)n1Cc1ccc(F)cc1)n2C | i | nt | i | i | i | i
CN(C)c1ccc(/C=C/c2cc3ccccc3c[n+]2C)cc1 | nt | nt | i | nt | nt | i
COCc1[nH]nc2c1[C@@H](c1sccc1C)C(C#N)=C(N)O2 | nt | i | nt | nt | nt | nt
Cn1nc(C(F)(F)F)c(-c2ccc(Br)cc2)c1NC(=O)Nc1ccc(F)cc1F | i | ? | ? | ? | -92 | i
COc1cc(-c2noc(C)c2/C=C/c2ccc(N)cc2)cc(OC)c1OC | i | nt | ? | nt | -83.3 | ?
CC(CNC(=O)c1ccc2c(c1)OCO2)c1ccc([N+](=O)[O-])cc1 (configuration not stated) | i | i | i | i | -63 | i
CCN1[C@@H]2c3ccc(-c4ccc(OC)cc4)c(=O)n3C[C@@H]2[C@@H](CO)[C@@H]1C(=O)NCCN1CCCCC1 | nt | nt | nt | nt | i | nt
CC(C)c1ccc(NC2(C#N)C(=O)Nc3ccccc32)cc1 (configuration not stated) | i | i | i | i | -72 | nt
SMILES | FMDV inh | Marburg entry inh | Vaccinia Venus | LASV entry inh | HCMV inh | Vaccinia mCherry
CCN(CC)CCN(C(=O)c1ccc2c(c1)CCCC2)c1nc2ccc(F)cc2s1 | i | ? | i | i | i | i
Cc1cc(-n2c(C)cc(C(=O)CSc3nnnn3-c3ccccc3)c2C)no1 | i | i | i | ? | i | i
Cc1ccc(-n2c(-c3ccccc3)c[n+]3c2CCC3)cc1 | ? | ? | i | ? | -95 | i
CN1CCN(c2ccc(S(=O)(=O)N3CCCCC3)cc2NC(=O)/C=C/c2ccc(Cl)c([N+](=O)[O-])c2)CC1 | ? | ? | i | 13µM | -80 | i
Cc1cc(NC(=O)c2ccc(-c3ccccc3[N+](=O)[O-])o2)no1 | i | nt | nt | nt | i | nt
O=S(=O)(c1ccc2c(c1)C(=NO)c1cc(S(=O)(=O)N3CCCCC3)ccc1-2)N1CCCCC1 | ? | ? | 1.41µM | 6.31µM | -101.7 | 1.78µM
Cc1ccc(C)c(-n2nnnc2Sc2nnnn2-c2ccccc2)c1 | 16µM | 15µM | nt | ? | -97 | nt
O=C(C[n+]1ccc(Cl)c2ccc(Cl)cc21)c1ccc(F)cc1 | nt | nt | i | nt | nt | i
Cc1ccccc1Nc1c(-c2ccccn2)nc2ccccn12 | ? | nt | nt | nt | -98 | nt
COc1ccc(OC)c(-n2c(CNC3CCN(Cc4ccccc4)CC3)nc3ccccc3c2=O)c1 | i | i | nt | i | -106 | nt
Cc1cc(C)c(NC(=O)c2cc3c(=O)n4ccccc4nc3n2C)c(C)c1 | ? | nt | i | i | -79.3 | i
Cc1cc(C(=O)CCl)c(C)n1-c1c(C)n(C)n(-c2ccccc2)c1=O | 28.2µM | ? | ? | ? | i | ?
COc1ccc(Cl)cc1N1CC(c2nc3ccccc3[nH]2)CC1=O (configuration not stated) | i | nt | i | nt | -99 | i
CC1(C)Oc2ccc3ccc(=O)oc3c2-c2cnoc21 | i | i | i | nt | i | i
Cc1nn(CC(=O)O)c(C)c1C | ? | i | nt | i | -89.8 | nt
COc1cccc(CNC(=O)c2ccc(-n3c(C)cc4c3CCCC4)cc2)c1 | i | nt | ? | ? | i | i
COC(=O)c1ccc(-c2cccc3c2OC(CNC(=O)c2ccc4c(c2)OCCO4)C3)nc1 (configuration not stated) | i | nt | ? | nt | nt | ?
COCCn1c(C)cc(C(=O)COC(=O)c2ccc[nH]c2=O)c1C | ? | ? | i | ? | -65 | i
Cc1cc(C(=O)CN2C(=O)NC3(CCCc4sccc43)C2=O)c(C)n1-c1ccc(Cl)cc1 (configuration not stated) | i | ? | i | ? | -62 | i
CC(=O)N1[C@@H]2Cn3c(ccc(-c4ccccc4F)c3=O)[C@H]1[C@@H](C(=O)N1CCOCC1)[C@@H]2CO | nt | nt | nt | nt | i | nt
COc1ccc(CCN(C)C(=O)c2cnn(-c3nccc(-c4ccc(C)o4)n3)c2C)cc1OC | i | nt | i | nt | nt | i
COc1cc(OC)c(OC)cc1/C=C/c1ccc2ccccc2[n+]1C | nt | nt | i | nt | nt | i
O=C(Nc1cccc(C(=O)N2CCN(c3ccc(Cl)cc3)CC2)c1)c1nsc2ccccc12 | i | nt | i | ? | i | i
CC1(Cc2cccc(F)c2)C(=O)Nc2ccc(-c3cccnc3)cc21 (configuration not stated) | i | nt | ? | nt | -74 | i
O=C1NC(=O)N(c2ccccc2)C(=O)/C1=C/C=C/c1ccco1 | ? | nt | nt | nt | -100 | nt
CCCNC(=S)Nc1ccc(Br)cc1 | i | i | i | i | i | nt
